From PubChem BioAssay AID1014 (NMMLSC, 2008)
The source made the active and inactive calls. Rule as the data show it: active = inhibition of mean fluorescence above about 33%; inactive = the rest.

assay: blockers of bacterial quorum-sensing reporter fluorescence – flow cytometry, SAR analogs, SAR follow-up (AID 1014); conditions: at 20 µM, stronger effect = higher value; inhibition of percent positive cells: measured here: percent reporter-positive cells;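 also: Staphylococcus aureus RN6390 with RNAIII-GFP reporter stimulated by AIP; bacteria incubated with compound for 3 hours at 37 °C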

Structure (SMILES)	inhibition of percent positive cells [%]	inhibition of mean fluorescence
CC(=O)c1ccc(Nc2nc3c(S(=O)(=O)c4ccccc4)nnn3c3ccccc23)cc1	0.1	11.9% (inactive)
Cc1nnc(N2CCCC(C(=O)Nc3ccc4c(c3)OCO4)C2)c2nn(-c3ccccc3)c(C)c12 (configuration not stated)	0	-10.1% (inactive)
COc1cccc(C(=O)NCC(c2cccnc2)N2CCN(c3ccc(F)cc3)CC2)c1 (configuration not stated)	0	8.6% (inactive)
Cc1[nH]nc(Nc2ccccc2C(=O)O)c1[N+](=O)[O-]	0.2	0.1% (inactive)
Cc1ccc(Nc2nc3c(S(=O)(=O)c4ccc(C(C)(C)C)cc4)nnn3c3ccccc23)cc1	-1	-38.2% (inactive)
COc1ccc(S(=O)(=O)c2nnn3c2nc(Nc2ccccc2C)c2ccccc23)cc1	0.4	-17.1% (inactive)
Cc1cc(C)cc(Nc2c(F)c(F)c(F)c(F)c2C(=O)O)c1	-0.2	14% (inactive)
O=C(CN1CC(=O)Oc2ccccc21)Nc1ccc2c(c1)OCO2	-0.2	-25.8% (inactive)
CC(C)c1ccc(NC(=O)C(c2cc3c(cc2[N+](=O)[O-])OCO3)N2CCOCC2)cc1 (configuration not stated)	0.7	8.1% (inactive)
O=C(O)c1c(F)c(F)c(F)c(F)c1Nc1cccc(C(F)(F)F)c1	-0.1	6% (inactive)
Cc1ccc(Nc2c(F)c(F)c(F)c(F)c2C(=O)O)c(C)c1	-2.3	4.2% (inactive)
O=C(NCC(c1cccnc1)N1CCN(c2ccccc2)CC1)c1ccccc1F (configuration not stated)	-1.7	-31.8% (inactive)
COc1ccc(C(=O)NCC(c2cccnc2)N2CCN(c3ccc(F)cc3)CC2)cc1OC (configuration not stated)	0	3.4% (inactive)
Cc1cc(C)nc(Nc2ccccc2C(=O)O)n1	-0.8	22.7% (inactive)
O=C(NCC(c1cccnc1)N1CCN(c2ccc(F)cc2)CC1)c1ccccc1 (configuration not stated)	-0.2	10% (inactive)
O=C(O)c1ccccc1Nc1nc(N2CCCC2)nc(N2CCCC2)n1	-0.3	10.8% (inactive)
CCc1ccc(Nc2nc3c(S(=O)(=O)c4ccc(Br)cc4)nnn3c3ccccc23)cc1	0	-16.7% (inactive)
O=C(Nc1ccc2c(c1)OCO2)C(c1ccccc1)N1CCN(C(=O)c2ccco2)CC1 (configuration not stated)	1	-23.7% (inactive)

Structure (SMILES)	inhibition of percent positive cells [%]	inhibition of mean fluorescence
O=C(c1ccco1)c1coc2ccc(O)cc12	0.2	-10.7% (inactive)
N#Cc1c(NC(=O)COC(=O)c2c3c(nc4ccccc24)CCCC3)sc2c1CCCC2	-0.1	-13.5% (inactive)
CCCCc1oc2ccccc2c1C(=O)c1ccc(O)cc1	43.2	84.9% (active)
O=C(NC1CCCCC1)C(c1cc2c(cc1[N+](=O)[O-])OCO2)N1CCN(c2ccccc2)CC1 (configuration not stated)	0.3	-34.9% (inactive)
O=C(CN1C(=O)c2ccccc2C1=O)N=C1NC(=O)CS1	-1.2	3.2% (inactive)
COc1ccc(Nc2nc3c(S(=O)(=O)c4ccc(C)cc4)nnn3c3ccccc23)cc1	-0.8	4.9% (inactive)
O=C(NCC(c1cccnc1)N1CCN(c2ccccc2)CC1)c1ccc(F)cc1 (configuration not stated)	-0.8	-24.9% (inactive)
O=C(O)c1ccccc1Nc1ccccc1C(=O)O	-0.5	5.8% (inactive)
CC(C)c1ccc(NC(=O)C(c2ccc3c(c2)OCO3)N2CCc3ccccc32)cc1 (configuration not stated)	-1.6	26.3% (inactive)
Cc1c(Nc2c(C(=O)O)cc([N+](=O)[O-])cc2[N+](=O)[O-])c(=O)n(-c2ccccc2)n1C	-0.4	-3.7% (inactive)
CC(=O)c1cc2cc(O)ccc2o1	0.8	-1% (inactive)
CC1CCN(C(C(=O)NC2CCCC2)c2cc3c(cc2[N+](=O)[O-])OCO3)CC1 (configuration not stated)	-1	-5.4% (inactive)
CN=C1NC(=O)CC(C(=O)Nc2ccc3ccccc3c2)S1 (configuration not stated)	-0.3	-1.7% (inactive)
COc1ccc(Nc2nc3c(S(=O)(=O)c4ccc(C(C)C)cc4)nnn3c3ccccc23)cc1	0.3	-10.2% (inactive)
CCOc1ccc(Nc2nc3c(S(=O)(=O)c4ccc(Br)cc4)nnn3c3ccccc23)cc1	-0.3	-22.8% (inactive)
O=C(Nc1ccc2c(c1)OCO2)C(c1ccc(Cl)cc1)N1CCC2(CC1)OCCO2 (configuration not stated)	-0.8	-0.5% (inactive)
CSCCC(NC(=O)c1ccccc1)C(=O)OCC(=O)Nc1sc2c(c1C#N)CCCC2 (configuration not stated)	-0.2	40.6% (active)
CCOC(=O)c1c(-c2cc(Br)c(OC)c(Br)c2)oc2ccc(O)cc12	-0.6	-2.7% (inactive)
